From PubChem BioAssay AID2108 (National Center for Advancing Translational Sciences (NCATS), 2009)
Inconclusive results are not listed. A number with no mark means an inactive call. Calls follow the shape of the dose curve; as a rule, active = well fitted curve in the direction sought with a large enough effect; inconclusive = small, poorly fitted or top-dose-only effect, or effect the other way, or another doubt; inactive = no such curve, though single readings can be large or run the other way.

What follows are compounds tested against Alpha-galactosidase A (Homo sapiens) (UniProt P06280) (assay: Confirmation of Inhibitors of Human alpha-Galactosidase Using Spleen Homogenate). Settings: alpha-galactosidase enzyme activity; series mostly up to 56.2 µM; activity change: at the top concentration.
Method in brief: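 Human spleen homogenate (1 ug) with 1 mM 4-methylumbelliferyl-alpha-D-galactopyranoside in citrate-phosphate pH 5.0, 0.01% Tween-20, 37C 40 min; compounds 0.5 nM–58 uM final. Stopped at pH 10, fluorescence Ex 365/Em 440; AC50 from Hill fits.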
Also: 0% is about no effect.

Chain of Alpha-galactosidase A (Homo sapiens) (P06280 32-429 limits assumed): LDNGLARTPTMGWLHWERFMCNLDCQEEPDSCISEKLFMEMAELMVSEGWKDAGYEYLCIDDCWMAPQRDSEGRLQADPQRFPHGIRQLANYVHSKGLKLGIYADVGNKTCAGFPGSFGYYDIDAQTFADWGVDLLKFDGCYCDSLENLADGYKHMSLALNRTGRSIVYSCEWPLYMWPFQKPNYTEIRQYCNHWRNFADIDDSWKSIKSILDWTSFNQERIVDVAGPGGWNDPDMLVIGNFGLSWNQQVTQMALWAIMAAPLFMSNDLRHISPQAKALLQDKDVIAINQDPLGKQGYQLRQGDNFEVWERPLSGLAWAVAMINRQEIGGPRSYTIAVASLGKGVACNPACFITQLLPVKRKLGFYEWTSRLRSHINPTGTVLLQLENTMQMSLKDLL

Structure (SMILES) | activity change
CC1S/C(=N\N=C\c2cccc([N+](=O)[O-])c2)N(C(C)(C)C)C1=O (stereo unspecified) | 0.894% [at 23.6 µM]
O=c1oc2ccc(Br)cc2cc1-c1nc2c(s1)CCc1ccccc1-2 | -6.87%
Cc1ccc2c(c1)c1ncnc(N3CCC4(CC3)OCCO4)c1n2C | 18.8% [at 23.6 µM]
O=S(=O)(c1ccccc1F)N1CCOCC1 | 10.5%
Cc1cnc(C(=O)Nc2cc(S(=O)(=O)N3CCOCC3)ccc2N2CCN(C)CC2)cn1 | 1.16%
CCCCCCc1cc2cc(C(=O)NC)c(=N)oc2cc1O | 71.6%
CC1(CCc2ccc3c(c2)OCO3)NC(=O)c2ccccc2N1 (stereo unspecified) | -1.65% [at 23.6 µM]
C(=C/c1nccc2c1[nH]c1ccccc12)/c1ccc2c(c1)OCO2 | 23.5%
CCN(CC)c1ccc(/C=N/NC(=O)C(O)c2ccccc2)cc1 (stereo unspecified) | -3.15% [at 23.6 µM]
O=C(CC(c1ccccc1)c1cc(Br)ccc1O)NCCN1CCOCC1 (stereo unspecified) | 5.29% [at 23.6 µM]
O=C(NCCCN1CCOCC1)c1cccs1 | -1.58% [at 23.6 µM]
COc1ccc(/C=C/c2nnc(NC(=O)CSc3ccccc3)s2)cc1 | 8.53%
OCCN1CC(O)C(O)C(O)C1CO (stereo unspecified) | -3.46%
O=C1c2cc(O)c(O)cc2S(=O)(=O)C1c1ccccc1 (stereo unspecified) | 0.148%
CN(CCO)S(=O)(=O)c1ccc2c(c1)C(=NN)c1cc(S(=O)(=O)N(C)CCO)ccc1-2 | 3.16%
CC1(C)CC(=O)c2cc(C(=O)NCc3ccco3)c(=O)n(-c3ccc(Cl)cc3)c2C1 | 3.72% [at 23.6 µM]
COc1ccccc1NCC(=O)n1nc(C)cc1C | -2.77%
Cc1nc(SCC(=O)N2CCN(c3ccccc3)CC2)c2oc3ccccc3c2n1 | 11.7%

Structure (SMILES) | activity change
COc1cccc2cc(-c3nc4c(s3)CCc3ccccc3-4)c(=O)oc12 | 8.58%
COc1cccc(S(=O)(=O)N2CCOCC2)c1 | 9.2%
CN1CC=C2C(C#N)=C(N)C(C#N)(C#N)[C@H](c3cccc(Cl)c3)C2C1 (stereo partly specified) | -3.22% [at 23.6 µM]
N#Cc1c(-c2ccccc2)nc(SCc2nc(N)nc(N3CCCCC3)n2)[nH]c1=O | 6.63%
COc1ccc2nc3c(cc2c1)Cn1c-3nc2ccccc2c1=O | 21%
CCOC(=O)c1c(-c2ccc(-c3ccccc3)cc2)csc1NC(=O)CCN1CCOCC1 | 6.65%
CCN(CC)S(=O)(=O)c1ccc2c(c1)-c1cc(S(=O)(=O)N(CC)CC)ccc1C2=NNC(N)=S | 4.6%
COc1ccc(C2C3=C(CCCC3=O)N(CC(=O)O)C3=C2C(=O)CCC3)cc1Cl | 25.7%
COc1ccc(C(=O)N2CCn3c(C)ccc3C2C)cc1 (stereo unspecified) | -1.12%
Cc1nc(-n2nnc(CO)c2CO)nc2c1CCC2 | 8.66%
O=c1oc2ccc3ccccc3c2cc1-c1nc(CCCBr)cs1 | -0.995%
Cc1ccc(S(=O)(=O)N2CCN(CC(=O)N/N=C\c3ccccn3)CC2)cc1 | 10.8%
NN=C1c2cc(S(=O)(=O)NCCO)ccc2-c2ccc(S(=O)(=O)NCCO)cc21 | 4.61%
O=S(=O)(c1ccc2nc(-c3ccco3)c(-c3ccco3)nc2c1)N1CCOCC1 | 4.72%
CCC1OC23CCCCC2C(C#N)(C(=N)O3)C1(C#N)C#N (stereo unspecified) | 5.38% [at 23.6 µM]
O=S(=O)(c1cccc(Br)c1)N1CCOCC1 | -13.3%
Cc1ccccc1NC(=O)CC1c2ccccc2CC(C)(C)N1C (stereo unspecified) | -2.65%
Cc1sc(-c2cc3cc(Cl)ccc3oc2=O)nc1-c1ccccc1 | 10.1%
